Results on seven sequences are retold here after paper PMC7862700, “An all-to-all approach to the identification of sequence-specific readers for epigenetic DNA modifications on cytosine”.

What all share (assay): DAPPL (digital affinity profiling via proximity ligation, sequencing); 10 mM Tris-HCl pH 7.5, 50 mM NaCl, 1 mM DTT, 4% glycerol, room temperature, 30 min; GST-TFs on glutathione beads, 16-mer random dsDNA library, 0.1% formaldehyde crosslink after washing; high values mean tight binding
Common to all, as to details: protein: recombinant; tags: N-terminal GST; dsDNA, one strand shown

The target in assay [1] is T1, FLI1 (Homo sapiens, UniProt Q01543 1-452).
T1 sequence: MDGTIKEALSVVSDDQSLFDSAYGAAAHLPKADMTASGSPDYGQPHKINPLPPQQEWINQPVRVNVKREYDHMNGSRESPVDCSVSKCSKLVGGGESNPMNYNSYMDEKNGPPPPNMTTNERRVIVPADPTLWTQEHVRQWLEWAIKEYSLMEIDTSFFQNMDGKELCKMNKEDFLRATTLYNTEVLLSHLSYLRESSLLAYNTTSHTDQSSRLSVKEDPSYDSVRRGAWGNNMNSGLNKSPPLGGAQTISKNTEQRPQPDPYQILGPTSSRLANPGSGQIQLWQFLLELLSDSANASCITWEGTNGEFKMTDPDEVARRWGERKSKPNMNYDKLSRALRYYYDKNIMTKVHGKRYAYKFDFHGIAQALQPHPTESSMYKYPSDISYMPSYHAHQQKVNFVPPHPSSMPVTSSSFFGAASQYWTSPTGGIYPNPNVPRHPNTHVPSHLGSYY
Summed up: (§1)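 Pools of DNA-barcoded human transcription factors, expressed in yeast as GST fusions on glutathione beads and combined with a tag-only sample, were incubated with 200 nmole of a 16-mer random double-stranded DNA library. Incubation took 30 min at room temperature in Tris/NaCl/DTT/glycerol buffer and was followed by washing, 0.1% formaldehyde crosslinking, proximity ligation (BsaI/T4 ligase, 1 h, 37 °C), PCR amplification and sequencing on an Illumina NextSeq500. Binding signal is the ratio of a hexamer's read frequency for a factor to its frequency for the tag-only sample.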

The target of assay [2] is T2, ELK1 (Homo sapiens, UniProt P19419 1-428).
T2 sequence: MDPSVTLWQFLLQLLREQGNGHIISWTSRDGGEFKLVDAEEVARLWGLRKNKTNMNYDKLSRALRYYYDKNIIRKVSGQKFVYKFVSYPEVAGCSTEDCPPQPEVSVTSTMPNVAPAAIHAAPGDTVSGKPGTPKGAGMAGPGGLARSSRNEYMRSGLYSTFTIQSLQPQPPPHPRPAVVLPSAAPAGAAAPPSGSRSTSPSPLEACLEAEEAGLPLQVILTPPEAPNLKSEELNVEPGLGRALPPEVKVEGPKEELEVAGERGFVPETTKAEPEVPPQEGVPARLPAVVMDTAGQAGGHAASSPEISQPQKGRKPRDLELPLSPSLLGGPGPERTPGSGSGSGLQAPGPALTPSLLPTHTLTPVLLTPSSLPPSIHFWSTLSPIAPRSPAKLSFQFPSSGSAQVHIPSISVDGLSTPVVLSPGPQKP
Summed up: as §1

The target of assay [3] is T3, GABPA (Homo sapiens, UniProt Q06546 1-454).
T3 sequence: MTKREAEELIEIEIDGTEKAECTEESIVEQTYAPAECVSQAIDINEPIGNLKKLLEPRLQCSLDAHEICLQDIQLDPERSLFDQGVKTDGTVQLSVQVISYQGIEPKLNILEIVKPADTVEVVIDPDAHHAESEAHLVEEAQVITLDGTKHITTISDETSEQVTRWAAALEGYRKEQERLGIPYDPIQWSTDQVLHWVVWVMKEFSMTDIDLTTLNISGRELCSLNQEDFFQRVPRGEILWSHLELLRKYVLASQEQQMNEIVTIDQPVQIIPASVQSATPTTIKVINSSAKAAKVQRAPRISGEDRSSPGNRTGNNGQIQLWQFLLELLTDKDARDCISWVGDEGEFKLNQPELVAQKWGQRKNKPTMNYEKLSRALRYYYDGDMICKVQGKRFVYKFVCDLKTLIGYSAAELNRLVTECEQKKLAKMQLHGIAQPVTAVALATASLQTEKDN
Summed up: as §1

The target of assay [4] is T4, ERG (Homo sapiens, UniProt P11308 1-479).
T4 sequence: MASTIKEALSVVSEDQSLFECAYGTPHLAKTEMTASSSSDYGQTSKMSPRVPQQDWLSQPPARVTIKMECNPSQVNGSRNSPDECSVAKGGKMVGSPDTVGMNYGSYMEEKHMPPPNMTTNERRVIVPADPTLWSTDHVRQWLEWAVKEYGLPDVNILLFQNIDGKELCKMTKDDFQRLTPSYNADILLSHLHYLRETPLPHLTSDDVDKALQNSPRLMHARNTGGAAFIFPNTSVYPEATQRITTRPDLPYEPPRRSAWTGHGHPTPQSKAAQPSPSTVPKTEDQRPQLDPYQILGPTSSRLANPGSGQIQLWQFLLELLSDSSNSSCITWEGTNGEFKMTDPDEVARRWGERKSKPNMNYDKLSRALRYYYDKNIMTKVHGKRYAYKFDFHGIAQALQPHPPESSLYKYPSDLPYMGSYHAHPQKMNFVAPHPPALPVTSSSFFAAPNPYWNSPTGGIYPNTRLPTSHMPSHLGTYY
Summed up: as §1

Assay [5] has as its target ELF1 (Homo sapiens, UniProt P32519 1-619). Summed up: as §1
Assay [6] has as its target T5, EHF (Homo sapiens, UniProt Q9NZC4 1-300).
T5 sequence: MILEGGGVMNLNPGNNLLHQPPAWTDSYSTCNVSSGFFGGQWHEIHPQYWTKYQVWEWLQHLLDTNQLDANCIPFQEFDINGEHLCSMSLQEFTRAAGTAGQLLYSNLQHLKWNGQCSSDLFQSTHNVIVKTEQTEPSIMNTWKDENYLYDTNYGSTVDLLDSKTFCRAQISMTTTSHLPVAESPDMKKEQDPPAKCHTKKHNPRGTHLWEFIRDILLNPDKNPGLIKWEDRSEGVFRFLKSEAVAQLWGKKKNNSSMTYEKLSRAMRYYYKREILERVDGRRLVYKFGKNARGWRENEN
Summed up: as §1

Assay [7] addresses SPI1 (Homo sapiens, UniProt P17947 1-270). Summed up: as §1
Assay [8] has as its target SPIB (Homo sapiens, UniProt Q01892 1-262). The method, boiled down: as §1
The target in assay [9] is T6, ELK3 (Homo sapiens, UniProt P41970 1-407).
T6 sequence: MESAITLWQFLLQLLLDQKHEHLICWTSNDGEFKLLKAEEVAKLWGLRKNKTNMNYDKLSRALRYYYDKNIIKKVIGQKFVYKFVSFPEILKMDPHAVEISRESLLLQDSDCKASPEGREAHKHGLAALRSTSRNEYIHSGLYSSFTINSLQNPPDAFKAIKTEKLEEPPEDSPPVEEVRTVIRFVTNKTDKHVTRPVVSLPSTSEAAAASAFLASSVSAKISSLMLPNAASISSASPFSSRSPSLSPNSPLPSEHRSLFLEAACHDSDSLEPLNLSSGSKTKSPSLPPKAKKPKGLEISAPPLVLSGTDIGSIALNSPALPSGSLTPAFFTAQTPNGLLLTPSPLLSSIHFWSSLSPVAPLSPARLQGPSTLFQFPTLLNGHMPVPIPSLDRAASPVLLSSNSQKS
The method, boiled down: as §1

Chain of SPIB (Q01892 whole entry): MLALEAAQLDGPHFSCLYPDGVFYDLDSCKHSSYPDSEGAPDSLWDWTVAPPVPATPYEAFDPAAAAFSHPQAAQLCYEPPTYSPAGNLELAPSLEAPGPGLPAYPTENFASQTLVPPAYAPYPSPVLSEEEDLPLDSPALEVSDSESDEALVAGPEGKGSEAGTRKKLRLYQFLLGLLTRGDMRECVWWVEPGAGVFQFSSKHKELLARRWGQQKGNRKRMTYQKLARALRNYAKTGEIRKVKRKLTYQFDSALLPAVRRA
Chain of ELF1 (P32519 whole entry): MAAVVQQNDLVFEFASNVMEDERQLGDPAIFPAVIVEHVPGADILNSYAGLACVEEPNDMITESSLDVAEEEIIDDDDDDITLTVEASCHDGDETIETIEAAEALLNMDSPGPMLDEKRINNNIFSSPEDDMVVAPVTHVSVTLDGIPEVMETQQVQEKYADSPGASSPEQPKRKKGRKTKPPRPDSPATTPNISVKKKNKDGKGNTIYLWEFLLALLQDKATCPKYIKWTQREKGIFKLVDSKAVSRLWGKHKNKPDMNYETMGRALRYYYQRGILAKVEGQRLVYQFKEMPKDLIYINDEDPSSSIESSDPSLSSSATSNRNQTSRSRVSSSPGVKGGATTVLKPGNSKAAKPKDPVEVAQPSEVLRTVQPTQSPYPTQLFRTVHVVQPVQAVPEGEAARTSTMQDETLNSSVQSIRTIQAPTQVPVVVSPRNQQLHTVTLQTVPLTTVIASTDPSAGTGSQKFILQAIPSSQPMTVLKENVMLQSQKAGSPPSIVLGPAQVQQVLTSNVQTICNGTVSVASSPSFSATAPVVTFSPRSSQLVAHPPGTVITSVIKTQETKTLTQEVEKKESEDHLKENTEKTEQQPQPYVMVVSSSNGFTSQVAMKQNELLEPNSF

Turning to CCCGCC, the binding signal in assay [1] is 1.46 fold enrichment (6-mer frequency, TF over GST control); in assay [2], 1.75 fold enrichment (6-mer frequency, TF over GST control); in assay [3], 1.57 fold enrichment (6-mer frequency, TF over GST control); in assay [4], 1.5 fold enrichment (6-mer frequency, TF over GST control); in assay [5], 1.58 fold enrichment (6-mer frequency, TF over GST control); in [6], 1.53 fold enrichment (6-mer frequency, TF over GST control). For the same sequence, the binding signal in [7] is 1.44 fold enrichment (6-mer frequency, TF over GST control); in assay [8] it was 1.31 fold enrichment (6-mer frequency, TF over GST control); in assay [9], 1.63 fold enrichment (6-mer frequency, TF over GST control).
As to CTTCGC, the binding signal was 1.43 fold enrichment (6-mer frequency, TF over GST control) in assay [1]; 1.56 fold enrichment (6-mer frequency, TF over GST control) in assay [2]; 1.5 fold enrichment (6-mer frequency, TF over GST control) in [3]; 1.53 fold enrichment (6-mer frequency, TF over GST control) in [4]; 1.46 fold enrichment (6-mer frequency, TF over GST control) in [5]; 1.32 fold enrichment (6-mer frequency, TF over GST control) in [6]. Also, the binding signal is 1.42 fold enrichment (6-mer frequency, TF over GST control) in assay [7]; 1.6 fold enrichment (6-mer frequency, TF over GST control) in assay [8]; 1.7 fold enrichment (6-mer frequency, TF over GST control) in [9].
As to TTTAAA, the binding signal in assay [1] was 1.27 fold enrichment (6-mer frequency, TF over GST control); in assay [2], 1.26 fold enrichment (6-mer frequency, TF over GST control); in assay [3], 1.19 fold enrichment (6-mer frequency, TF over GST control); in [4] it was 1.2 fold enrichment (6-mer frequency, TF over GST control); in assay [5] it was 1.29 fold enrichment (6-mer frequency, TF over GST control); in [6] it was 1.21 fold enrichment (6-mer frequency, TF over GST control). The binding signal is 1.31 fold enrichment (6-mer frequency, TF over GST control) in [7]; 1.17 fold enrichment (6-mer frequency, TF over GST control) in assay [8]; 1.32 fold enrichment (6-mer frequency, TF over GST control) in assay [9].
Take CTCATG: the binding signal was 1.29 fold enrichment (6-mer frequency, TF over GST control) in assay [1]; 1.29 fold enrichment (6-mer frequency, TF over GST control) in assay [2]; 1.26 fold enrichment (6-mer frequency, TF over GST control) in assay [3]; 1.21 fold enrichment (6-mer frequency, TF over GST control) in assay [4]; 1.32 fold enrichment (6-mer frequency, TF over GST control) in assay [5]; 1.23 fold enrichment (6-mer frequency, TF over GST control) in assay [6]. For the same sequence, the binding signal in [7] was 1.27 fold enrichment (6-mer frequency, TF over GST control); in assay [8], 1.11 fold enrichment (6-mer frequency, TF over GST control); in assay [9], 1.26 fold enrichment (6-mer frequency, TF over GST control).
As for CAATAC, the binding signal in assay [1] was 1.25 fold enrichment (6-mer frequency, TF over GST control); in assay [2] it was 1.29 fold enrichment (6-mer frequency, TF over GST control); in [3] it was 1.23 fold enrichment (6-mer frequency, TF over GST control); in assay [4] it was 1.23 fold enrichment (6-mer frequency, TF over GST control); in assay [5], 1.24 fold enrichment (6-mer frequency, TF over GST control); in [6], 1.2 fold enrichment (6-mer frequency, TF over GST control). Also, the binding signal in [7] was 1.25 fold enrichment (6-mer frequency, TF over GST control); in assay [8], 1.17 fold enrichment (6-mer frequency, TF over GST control); in [9], 1.28 fold enrichment (6-mer frequency, TF over GST control).
For AACACA, the binding signal is 1.32 fold enrichment (6-mer frequency, TF over GST control) in assay [1]; 1.32 fold enrichment (6-mer frequency, TF over GST control) in [2]; 1.33 fold enrichment (6-mer frequency, TF over GST control) in [3]; 1.32 fold enrichment (6-mer frequency, TF over GST control) in [4]; 1.39 fold enrichment (6-mer frequency, TF over GST control) in assay [5]; 1.38 fold enrichment (6-mer frequency, TF over GST control) in assay [6]. Besides, the binding signal in [7] was 1.27 fold enrichment (6-mer frequency, TF over GST control); in assay [8], 1.35 fold enrichment (6-mer frequency, TF over GST control); in assay [9] it was 1.26 fold enrichment (6-mer frequency, TF over GST control).
For the sequence AAGTCC, the binding signal in assay [1] was 1.21 fold enrichment (6-mer frequency, TF over GST control); in assay [2] it was 1.31 fold enrichment (6-mer frequency, TF over GST control); in [3], 1.18 fold enrichment (6-mer frequency, TF over GST control); in assay [4], 1.35 fold enrichment (6-mer frequency, TF over GST control); in assay [5], 1.23 fold enrichment (6-mer frequency, TF over GST control); in assay [6], 1.27 fold enrichment (6-mer frequency, TF over GST control). Besides, the binding signal was 1.36 fold enrichment (6-mer frequency, TF over GST control) in assay [7]; 1.28 fold enrichment (6-mer frequency, TF over GST control) in assay [8]; 1.27 fold enrichment (6-mer frequency, TF over GST control) in assay [9].
